Lassa entry inh: blocks Lassa virus binding to or entry into cells; Lassa virus pseudotype entry inhibition, cell reporter; 300,000 tested, 1.2% active; AID 540256; Potency, µM (top dose mostly 37.9 µM), without a hit: at the top dose activity change, negative = inhibition, hits mostly inhibitors; calls by dose curve; tested in HEK293 cells; also: nearly all actives have a fitted effect of over 50% in size
AmpC no deterg: blocks E. coli AmpC beta-lactamase in detergent-free assay. P00811. AmpC nitrocefin hydrolysis, absorbance 480 nm, 0.0001% Triton. Potency, µM (doses to about 57.1 µM), for inactives: at the top dose activity change, negative = inhibition, hits mostly inhibitors. 330,000 tested, 0.52% active;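 also: plate controls were no compound for no effect and no enzyme for full effect; nearly all actives have a fitted effect of over 20% in size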
Target sequence (P00811 whole entry, looked up): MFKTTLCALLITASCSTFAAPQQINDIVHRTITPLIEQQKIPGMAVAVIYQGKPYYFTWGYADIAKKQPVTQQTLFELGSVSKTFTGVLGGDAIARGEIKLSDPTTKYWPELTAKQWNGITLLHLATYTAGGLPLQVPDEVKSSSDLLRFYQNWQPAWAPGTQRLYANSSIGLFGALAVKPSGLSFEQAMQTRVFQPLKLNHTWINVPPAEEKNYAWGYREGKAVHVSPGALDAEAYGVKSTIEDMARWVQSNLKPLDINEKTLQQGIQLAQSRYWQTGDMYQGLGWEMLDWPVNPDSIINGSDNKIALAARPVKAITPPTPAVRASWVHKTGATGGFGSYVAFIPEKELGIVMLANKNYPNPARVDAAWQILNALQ
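AmpC (5.3 nM in the dispensed reagent) in 20 mM phosphate pH 7.0 with 0.01% (detergent screen) or 0.0001% Triton X-100 was preincubated with compounds for 15 min at room temperature. Nitrocefin was then added from an 800 uM solution, and hydrolysis was followed at 480 nm.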
AmpC inh detg: blocks E. coli AmpC beta-lactamase in detergent assay; P00811; AmpC hydrolysis of nitrocefin, absorbance 480 nm, 0.01% Triton; Potency, µM (series often up to 114 µM), inactives show at the highest dose activity change, negative = inhibition, most hits filed as inhibitors; 370,000 tested, 0.041% active; AID 485294;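 also: 0% = no-compound wells and -100% = no-enzyme wells; nearly all actives have a fitted effect of over 25% in size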
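AmpC (5.3 nM in the dispensed reagent) in 20 mM phosphate pH 7.0 with 0.01% (detergent screen) or 0.0001% Triton X-100 was preincubated with compounds for 15 min at room temperature. Nitrocefin was then added from an 800 uM solution, and hydrolysis was followed at 480 nm.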
MARV entry inh: inhibitors of Marburg virus binding or cell entry | Potency, µM (top dose mostly 37.8 µM), for inactives: at the top dose activity change, negative = inhibition, usual class: inhibitors | Marburg virus pseudotyped entry inhibition, cell reporter | 300,000 tested, 1.8% active; calls by dose curve; tested in HEK293 cells
AMA1-RON2 inh: AMA1-RON2 (P. falciparum) interaction inhibition; AlphaScreen AMA1-biotinylated RON2 peptide binding; Potency, µM (titrated, usually from 58.2 µM), for inactives: at the highest dose activity change, negative = inhibition, hits mostly inhibitors; 360,000 tested, 0.2% active; AID 720542;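 also: 0% = vehicle wells and -100% = peptide control; nearly all actives have a fitted effect of over 45% in size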
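AMA1 (3D7) with his tag at 25 nM final met compounds first, then biotinylated RON2 peptide at 25 nM; detection used donor plus acceptor beads, 10 µg/mL apiece, read by AlphaScreen after 30 min at room temperature.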
* marks the source's active call; other numbers are inactive results; [ ] = remark or other dose. Hits are enriched below; roughly 2.3% of the tested compounds scored in any of these assays. Unless noted, calls follow the shape of the dose curve; as a rule, active = well fitted curve in the direction sought with a large enough effect; inconclusive = small, poorly fitted or top-dose-only effect, or another doubt; inactive = no such curve, though single readings can be large; an effect the other way counts as inactive or inconclusive. Unless noted, % is scaled to controls: 0 for no effect and ±100 for the full control effect; potency is read from the fitted curve at half-maximal effect.

Results for CCC(Sc1nc(=O)cc(N)n1CCc1ccccc1)C(=O)Nc1cc(C)on1 (configuration not stated) ?
AmpC no deterg: 2.8µM*; AmpC inh detg: inconclusive; AMA1-RON2 inh: 0%

What do the screens show for `Cc1oc2ncn(CC(C)C)c(=O)c2c1C(=O)NCCCN1CCC(C)CC1`?
Lassa entry inh: 21%[46.1 µM]; AmpC inh detg: -6%

How did CN(Cc1c(O)ccc2c1oc(=O)c1ccccc12)C1CCCCC1 do in these assays?
Lassa entry inh: -3%; AmpC no deterg: -24%; AmpC inh detg: -4%; MARV entry inh: inconclusive; AMA1-RON2 inh: 21µM*

What do the screens show for `O=S(=O)(Nc1ccc(Cc2ccncc2)cc1)c1ccc(Cl)c(Cl)c1`?
Lassa entry inh: -25%; AmpC no deterg: -50%; AmpC inh detg: -10%; MARV entry inh: inconclusive; AMA1-RON2 inh: 5%

How did Cn1ccc2c(-c3ccc(F)cc3F)cc3c(c21)C1CCC3O1 (configuration not stated) do in these assays?
Lassa entry inh: 1%[46.1 µM]

Results for COc1ccc(-c2cc(-c3cccs3)c(C#N)c(SCC(=O)NCc3ccco3)n2)cc1 ?
Lassa entry inh: inconclusive; AmpC no deterg: -49%; AmpC inh detg: inconclusive; MARV entry inh: 0.46µM*; AMA1-RON2 inh: 7%

Results for O=C(O)c1cccc2c1C(=O)c1ccccc1C2=O ?
Lassa entry inh: -1%[46.1 µM]; AmpC no deterg: -18%; AmpC inh detg: -16%; MARV entry inh: 15%[46.1 µM]; AMA1-RON2 inh: -11%

How did COC(=O)c1ccc(CN(Cc2ccc(OC)c(OC)c2)S(=O)(=O)c2ccc(F)c(C(=O)Nc3cc(C)ccc3C)c2)cc1 do in these assays?
Lassa entry inh: 15%[46.1 µM]; AmpC inh detg: 9%

Results for Cc1ccc(C(=O)Nc2ncc([N+](=O)[O-])s2)cc1 ?
AmpC no deterg: -18%; AmpC inh detg: inconclusive; AMA1-RON2 inh: 12%

Results for Cc1ccc(NC(=O)OC(C)N2CCCCC2)cc1NC(=O)OC(C)N1CCCCC1 (configuration not stated) ?
Lassa entry inh: inconclusive; MARV entry inh: 5µM*; AMA1-RON2 inh: 0%

What do the screens show for `COc1ccc(C=O)cc1COc1ccc([N+](=O)[O-])c(C)c1`?
Lassa entry inh: 31%[46.1 µM]; AmpC no deterg: -30%; AmpC inh detg: 4%; MARV entry inh: -23%[46.1 µM]; AMA1-RON2 inh: -11%

Results for N=C1/C(=C\c2ccc(-c3cccc(C(=O)O)c3)o2)C(=O)N=C2SC=C(c3ccccc3)N12 ?
AmpC no deterg: -38%; AmpC inh detg: 56µM*; AMA1-RON2 inh: 42%

How did O=C(CSc1nc2nn(-c3ccccc3)c(=O)c-2c2n1CCCCC2)Nc1ccc(F)c(F)c1 do in these assays?
Lassa entry inh: 1%[46.1 µM]; AmpC no deterg: 10µM*; MARV entry inh: 5%[46.1 µM]; AMA1-RON2 inh: -9%

How did CN(Cc1ccco1)c1ncnc2ccc(-c3cccc(Cl)c3)cc12 do in these assays?
AmpC no deterg: 47%; AmpC inh detg: inconclusive

Results for Cc1cc(N2CCCC2)nc(N2C3CCC2CC(O)(c2ccc(F)cc2)C3)n1 (configuration not stated) ?
AmpC no deterg: 61%; AmpC inh detg: -8%

Results for CC(=O)N1CCN(CC(=O)Nc2ccc(Cl)c(S(=O)(=O)N(C)C)c2)CC1 ?
Lassa entry inh: -6%; AmpC no deterg: -18%; AmpC inh detg: inconclusive; MARV entry inh: inconclusive; AMA1-RON2 inh: -5%[2.32 µM]

Results for CCC(C)c1ccccc1OCCOCCN1CCCC1 (configuration not stated) ?
Lassa entry inh: 18µM*; AmpC no deterg: 6%; AmpC inh detg: 4%; MARV entry inh: inconclusive; AMA1-RON2 inh: -1%

Results for COc1ccc(C(=O)NCC(c2ccco2)S(=O)(=O)c2cccs2)cc1 (configuration not stated) ?
Lassa entry inh: 9%[46.1 µM]; AmpC inh detg: -1%

Screening results (PubChem)
